# Results from the supplement of paper PMC8728848.
# The entries come from a sample that favours the strongest signals as a whole.
# B1: SUN4 (Saccharomyces cerevisiae), P53616 (protein)
# chain: MGSSHHHHHHSSGLVPRGSHNGSIYGDLADFSGPYEKFEDGTIPCGQFPSGQGVIPISWLDEGGWSGVENTDTSTGGSCKEGSYCSYACQPGMSKTQWPSDQPSDGRSIGGLLCKDGYLYRSNTDTDYLCEWGVDAAYVVSELSNDVAICRTDYPGTENMVIPTYVQAGDSLPLTVVDQDTYYTWQGLKTSAQYYVNNAGISVEDACVWGSSSSGVGNWAPLNFGAGSSDGVAYLSLIPNPNNGNALNFNVKIVAADDSSTVNGECIYENGSFSGGSDGCTVSVTAGKAKFVLYN
# Legend:
# Test in all cases: glycan array binding signal (z-score within array); higher = stronger binding
# Details in all cases: glycan notation: IUPAC condensed, linker removed
# [1] = biological target: Gal(b1-4)GlcNAc(b1-3)Gal(b1-4)GlcNAc(b1-3)Gal(b1-4)GlcNAc(b1-2)Man(a1-3)[Gal(b1-4)GlcNAc(b1-3)Gal(b1-4)GlcNAc(b1-3)Gal(b1-4)GlcNAc(b1-2)Man(a1-6)]Man(b1-4)GlcNAc(b1-4)[Fuc(a1-6)]GlcNAc
# Outline: (§1)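 From the Consortium for Functional Glycomics database, 3228 arrays were curated, keeping only those whose protein sequence was available. Binding is given as a within-array Z-score averaged across arrays sharing a protein sequence and across linkers. Negative Z-scores can be read as non-binding.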
# [2] = biological target: Gal(b1-4)GlcNAc(b1-3)[Gal(b1-4)GlcNAc(b1-6)]Gal(b1-4)GlcNAc
# Outline: as §1
# Gal3S6S(b1-4)GlcNAc = biological target: Gal3S6S(b1-4)GlcNAc
# Outline: as §1
# [3] = biological target: GalNAc(a1-3)GalNAc(b1-3)Gal(a1-4)Gal(b1-4)Glc
# Outline: as §1
# [4] = biological target: GalNAc(b1-4)GlcNAc(b1-2)Man(a1-3)[GalNAc(b1-4)GlcNAc(b1-2)Man(a1-6)]Man(b1-4)GlcNAc(b1-4)GlcNAc
# Outline: as §1
# [5] = biological target: GalNAc(b1-4)GlcNAc(b1-3)GalNAc(b1-4)GlcNAc
# Outline: as §1
# GalNAc(b1-4)GlcNAc6S = biological target: GalNAc(b1-4)GlcNAc6S
# Outline: as §1
# GalNAc3S(b1-4)GlcNAc = biological target: GalNAc3S(b1-4)GlcNAc
# Outline: as §1
# GlcA(b1-3)GlcNAc = biological target: GlcA(b1-3)GlcNAc
# Outline: as §1
# [6] = biological target: GlcNAc(a1-3)Gal(b1-4)GlcNAc
# Outline: as §1
# [7] = biological target: GlcNAc(b1-2)Gal(b1-3)GalNAc
# Outline: as §1
# [8] = biological target: GlcNAc(b1-2)Man(a1-3)[GlcNAc(b1-4)][GlcNAc(b1-2)Man(a1-6)]Man(b1-4)GlcNAc(b1-4)[Fuc(a1-6)]GlcNAc
# Outline: as §1
# [9] = biological target: GlcNAc(b1-3)Gal(b1-4)GlcNAc(b1-3)Gal(b1-4)GlcNAc
# Outline: as §1
# [10] = biological target: GlcNAc(b1-3)Gal(b1-4)GlcNAc(b1-3)Gal(b1-4)GlcNAc(b1-2)Man(a1-3)[GlcNAc(b1-3)Gal(b1-4)GlcNAc(b1-3)Gal(b1-4)GlcNAc(b1-2)Man(a1-6)]Man(b1-4)GlcNAc(b1-4)GlcNAc
# Outline: as §1
# [11] = biological target: GlcNAc(b1-3)Gal(b1-4)GlcNAc(b1-3)Gal(b1-4)GlcNAc(b1-2)[GlcNAc(b1-3)Gal(b1-4)GlcNAc(b1-3)Gal(b1-4)GlcNAc(b1-6)]Man(a1-6)[GlcNAc(b1-3)Gal(b1-4)GlcNAc(b1-3)Gal(b1-4)GlcNAc(b1-2)Man(a1-3)]Man(b1-4)GlcNAc(b1-4)[Fuc(a1-6)]GlcNAc
# Outline: as §1
# [12] = biological target: GlcNAc(b1-3)Gal(b1-4)GlcNAc(b1-3)Gal(b1-4)GlcNAc(b1-3)Gal(b1-4)GlcNAc(b1-2)[GlcNAc(b1-3)Gal(b1-4)GlcNAc(b1-3)Gal(b1-4)GlcNAc(b1-3)Gal(b1-4)GlcNAc(b1-6)]Man(a1-6)[GlcNAc(b1-3)Gal(b1-4)GlcNAc(b1-3)Gal(b1-4)GlcNAc(b1-3)Gal(b1-4)GlcNAc(b1-2)Man(a1-3)]Man(b1-4)GlcNAc(b1-4)[Fuc(a1-6)]GlcNAc
# Outline: as §1
# [13] = biological target: Neu5Ac(a2-3)Gal(b1-3)GalNAc(b1-3)Gal(a1-4)Gal(b1-4)Glc
# Outline: as §1
# [14] = biological target: Neu5Ac(a2-3)Gal(b1-4)GlcNAc(b1-2)[Neu5Ac(a2-3)Gal(b1-4)GlcNAc(b1-6)]Man(a1-6)[Neu5Ac(a2-3)Gal(b1-4)GlcNAc(b1-2)Man(a1-3)][GlcNAc(b1-4)]Man(b1-4)GlcNAc(b1-4)GlcNAc
# Outline: as §1
# [15] = biological target: Neu5Ac(a2-3)Gal(b1-4)GlcNAc(b1-3)Gal(b1-3)GlcNAc
# Outline: as §1
# [16] = biological target: Neu5Ac(a2-3)Gal(b1-4)[Fuc(a1-3)]GlcNAc
# Outline: as §1
# [17] = biological target: Neu5Ac(a2-3)Gal(b1-4)[Fuc(a1-3)]GlcNAc(b1-3)GalNAc
# Outline: as §1
# [18] = biological target: Neu5Ac(a2-6)Gal(b1-4)GlcNAc(b1-2)Man(a1-3)Man(b1-4)GlcNAc(b1-4)GlcNAc
# Outline: as §1
# [19] = biological target: Neu5Ac(a2-6)Gal(b1-4)GlcNAc(b1-2)Man(a1-3)[GlcNAc(b1-4)][Neu5Ac(a2-6)Gal(b1-4)GlcNAc(b1-2)Man(a1-6)]Man(b1-4)GlcNAc(b1-4)GlcNAc
# Outline: as §1
# [20] = biological target: Neu5Ac(a2-6)Gal(b1-4)GlcNAc(b1-2)Man(a1-3)[Neu5Ac(a2-6)Gal(b1-4)GlcNAc(b1-2)Man(a1-6)]Man(b1-4)GlcNAc(b1-4)GlcNAc
# Outline: as §1
# [21] = biological target: Neu5Ac(a2-6)Gal(b1-4)GlcNAc(b1-2)Man(a1-3)[Neu5Ac(a2-6)Gal(b1-4)GlcNAc(b1-2)Man(a1-6)]Man(b1-4)GlcNAc(b1-4)[Fuc(a1-6)]GlcNAc
# Outline: as §1
# [22] = biological target: Neu5Ac(b2-6)Gal(b1-4)GlcNAc
# Outline: as §1
# [23] = biological target: Neu5Gc(a2-6)Gal(b1-4)GlcNAc
# Outline: as §1
# [24] = biological target: Neu5Gc(a2-8)Neu5Gc(a2-3)Gal(b1-4)GlcNAc
# Outline: as §1
binder,measurement,setting,value
B1,glycan array binding signal (z-score),[1],2.9
same,glycan array binding signal (z-score),[2],-1.28
same,glycan array binding signal (z-score),Gal3S6S(b1-4)GlcNAc,2.2
same,glycan array binding signal (z-score),[3],-0.199
same,glycan array binding signal (z-score),[4],4.51
same,glycan array binding signal (z-score),[5],-0.309
same,glycan array binding signal (z-score),GalNAc(b1-4)GlcNAc6S,0.149
same,glycan array binding signal (z-score),GalNAc3S(b1-4)GlcNAc,1.87
same,glycan array binding signal (z-score),GlcA(b1-3)GlcNAc,-0.127
same,glycan array binding signal (z-score),[6],0.414
same,glycan array binding signal (z-score),[7],0.963
same,glycan array binding signal (z-score),[8],-0.555
same,glycan array binding signal (z-score),[9],0.244
same,glycan array binding signal (z-score),[10],0.121
same,glycan array binding signal (z-score),[11],1.97
same,glycan array binding signal (z-score),[12],1.86
same,glycan array binding signal (z-score),[13],0.263
same,glycan array binding signal (z-score),[14],-0.391
same,glycan array binding signal (z-score),[15],-0.71
same,glycan array binding signal (z-score),[16],-0.661
same,glycan array binding signal (z-score),[17],1.91
same,glycan array binding signal (z-score),[18],-0.036
same,glycan array binding signal (z-score),[19],0.646
same,glycan array binding signal (z-score),[20],0.023
same,glycan array binding signal (z-score),[21],0.827
same,glycan array binding signal (z-score),[22],-0.182
same,glycan array binding signal (z-score),[23],-0.424
same,glycan array binding signal (z-score),[24],-0.415
